Bioassay records: PubChem, National Center for Advancing Translational Sciences (NCATS)
A selection: hits, their analogues and other compounds. The true share with any hit is near 12%.
PI5P4Ka inh: PI5P4K alpha (human) kinase inhibition | P48426 | PI5P4Kalpha enzyme, ADP-Glo luminescence, 60 min; stronger effect = lower value | max response, % | actives 1.2% (n = 330,000) | AID 652105; active = max response of -50% or lower; inconclusive = between -30% and -50%; inactive = -30% or higher; also: value at the top dose of about 77 µM
Target sequence (P48426 whole entry, looked up): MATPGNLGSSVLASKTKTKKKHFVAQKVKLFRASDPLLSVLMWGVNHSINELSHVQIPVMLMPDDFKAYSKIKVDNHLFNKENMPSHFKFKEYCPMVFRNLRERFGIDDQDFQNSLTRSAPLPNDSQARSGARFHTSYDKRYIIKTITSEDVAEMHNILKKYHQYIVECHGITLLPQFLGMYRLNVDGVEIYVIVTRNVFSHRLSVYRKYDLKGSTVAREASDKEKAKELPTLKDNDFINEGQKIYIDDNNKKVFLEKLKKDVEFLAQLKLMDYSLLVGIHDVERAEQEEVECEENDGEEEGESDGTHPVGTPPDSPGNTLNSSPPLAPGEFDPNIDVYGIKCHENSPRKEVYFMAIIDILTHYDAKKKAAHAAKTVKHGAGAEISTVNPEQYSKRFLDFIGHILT
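Luminescence from ADP-Glo served as readout of PI5P4Kalpha activity in a qHTS format. Reaction: enzyme, substrate, compound, ATP at 5 microM final, 60 min at RT.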
PLK1 PBD block: inhibitors of human PLK1 polo-box domain binding | actives 2.8% (n = 360,000) | Potency, µM, actives largely listed as inhibitors | Plk1 PBD binding of FITC phosphopeptide, fluorescence polarization | P53350; also: series mostly up to about 57 µM; nearly all actives have a fitted effect of over 65% in size
HP1b chromo inh: blocks HP1-beta chromodomain binding to methylated histone tails | P83916 | AlphaScreen HP1-beta / biotin-H3K9me3 peptide binding | Potency, µM (top dose mostly 114 µM), most hits filed as inhibitors | actives 0.56% (n = 390,000) | AID 540317; also: nearly all actives have a fitted effect of over 70% in size
Target sequence (P83916 whole entry, looked up): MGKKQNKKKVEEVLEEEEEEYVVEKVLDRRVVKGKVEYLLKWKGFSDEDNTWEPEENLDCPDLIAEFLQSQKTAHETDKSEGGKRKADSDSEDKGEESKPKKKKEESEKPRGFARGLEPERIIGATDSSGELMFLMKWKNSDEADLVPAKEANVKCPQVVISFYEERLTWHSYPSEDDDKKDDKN
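Compound inhibition of the preformed complex between 50 nM HP1-beta and 50 nM biotinylated H3K9me3 peptide was read by AlphaScreen. Buffer was PBS pH 7.4 with 0.01% Tween-20. Incubations ran 30 min at room temperature, with 10 ug/mL donor/acceptor beads.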
BAZ2B block: BAZ2B (human) inhibition | actives 4.4% (n = 360,000) | Potency, µM (top dose mostly 114 µM), hits mostly inhibitors | AlphaScreen BAZ2B-H3K14Ac peptide displacement | Q9UIF8; also: nearly all actives have a fitted effect of over 60% in size
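Inhibition is scored as reduced AlphaScreen emission. The BAZ2B/b-H3(5-23)K14Ac complex (50 nM each) in PBS pH 7.4, 0.01% Tween-20 meets compound (up to 110 uM) for 30 min at RT before bead addition.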
JMJD2A Tudor inh: JMJD2A Tudor domain (human) inhibition; O75164; AlphaScreen JMJD2A-Tudor / H3K4me3 peptide binding; Potency, µM (top dose mostly 114 µM), usual class: inhibitors; actives 4.4% (n = 390,000); AID 504339; also: nearly all actives have a fitted effect of over 50% in size
G9a block: G9a (human) methyltransferase inhibition; AID 504332; Q96KQ7; actives 8.8% (n = 350,000); G9a H3K9 monomethylation, AlphaScreen, 2 h; Potency, µM (series often up to 102 µM), actives largely listed as inhibitors; also: nearly all actives have a fitted effect of over 75% in size
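AlphaScreen detection with an anti-monomethyl H3K9 antibody quantified product after a 2 h room-temperature reaction containing 500 nM biotinylated H3K9 peptide, 20 µM SAM and 20 nM enzyme, which had been preincubated 15 min with compound.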
A number is an active result; [ ] = dose if it differs, or a comment. Unless noted, calls follow the shape of the dose curve; as a rule, active = well fitted curve in the direction sought with a large enough effect; inconclusive = small, poorly fitted or top-dose-only effect, or another doubt; inactive = no such curve, though single readings can be large; an effect the other way counts as inactive or inconclusive.

What do the screens show for `N=C1S/C(=C\c2ccc(-c3ccccc3C(=O)O)o2)C(=O)N1c1ccc2c(c1)OCO2`?
PI5P4Ka inh: -74; PLK1 PBD block: 27µM; HP1b chromo inh: 28µM; BAZ2B block: 20µM; JMJD2A Tudor inh: 22µM; G9a block: 3.5µM

How did CN(C)c1ccc(/C=C(\NC(=O)c2ccccc2)C(=O)NCc2cccnc2)cc1 do in these assays?
PI5P4Ka inh: inactive; PLK1 PBD block: inactive; HP1b chromo inh: inactive; BAZ2B block: inactive; JMJD2A Tudor inh: inactive; G9a block: 40µM

What do the screens show for `Oc1ccc(Br)cc1C1Nc2ccccc2S1` (configuration not stated)?
PI5P4Ka inh: inactive; PLK1 PBD block: inactive; HP1b chromo inh: inactive; BAZ2B block: inactive; JMJD2A Tudor inh: inactive; G9a block: inactive

What do the screens show for `Cc1n[nH]c(=S)n1/N=C/c1ccc(OCc2ccc(Cl)cc2)cc1`?
PI5P4Ka inh: -55; PLK1 PBD block: inactive; HP1b chromo inh: inactive; BAZ2B block: inactive; JMJD2A Tudor inh: inactive; G9a block: inconclusive

Results for CCNc1ncc2nc(-c3ccc(Cl)cc3)c(=O)n(C)c2n1 ?
G9a block: inactive[0.501 µM]

What do the screens show for `COc1ccc(/C(C)=N/Nc2ccc(C(=O)O)cc2)cc1OC`?
PI5P4Ka inh: inactive; PLK1 PBD block: inactive; HP1b chromo inh: inactive; BAZ2B block: inactive; JMJD2A Tudor inh: inactive; G9a block: inconclusive

What do the screens show for `O=C(c1cccc(N2C(=O)C3CC=CCC3C2=O)c1)N1CCCCCC1` (configuration not stated)?
PLK1 PBD block: inactive; HP1b chromo inh: inactive; BAZ2B block: inactive; JMJD2A Tudor inh: inactive; G9a block: inactive

What do the screens show for `COc1ccc(C/C(C)=N/NS(=O)(=O)c2ccc(Br)cc2)cc1`?
PI5P4Ka inh: inactive; PLK1 PBD block: inconclusive; HP1b chromo inh: inactive; BAZ2B block: inactive; JMJD2A Tudor inh: inactive; G9a block: 25µM

Results for CCOC(=O)c1c(C)[nH]c(C)c1S(=O)(=O)NCC(=O)NCc1ccccc1C ?
HP1b chromo inh: inactive; BAZ2B block: inactive; JMJD2A Tudor inh: inactive; G9a block: inactive

How did O=S(=O)(NC1CC2CCC1C2)c1ccc(Br)s1 (configuration not stated) do in these assays?
PI5P4Ka inh: inconclusive; PLK1 PBD block: 3.4µM; HP1b chromo inh: inactive; BAZ2B block: inactive; JMJD2A Tudor inh: inactive[11.4 µM]; G9a block: inactive

Results for O=C(CN1C(=O)/C(=C2\SC(=S)N(CCS(=O)(=O)O)C2=O)c2ccccc21)Nc1cccc(Br)c1 ?
PI5P4Ka inh: -97; PLK1 PBD block: 6.7µM; HP1b chromo inh: 50µM; BAZ2B block: 8.9µM; JMJD2A Tudor inh: 50µM; G9a block: 8.9µM

Results for CN(C)c1ccc(NC(=O)Cn2cc(S(=O)(=O)Cc3ccccc3Cl)c3ccccc32)cc1 ?
HP1b chromo inh: inactive; BAZ2B block: 25.1µM; JMJD2A Tudor inh: inconclusive; G9a block: 5.01µM

What do the screens show for `O=C(NC(=S)Nc1nc(-c2ccc(Br)cc2)cs1)c1ccco1`?
PI5P4Ka inh: inactive; PLK1 PBD block: inactive; HP1b chromo inh: inactive; BAZ2B block: inactive; JMJD2A Tudor inh: inactive; G9a block: inactive

What do the screens show for `CN(C)CCCN(C(=O)COc1ccc(Cl)cc1)c1nc2cc3c(cc2s1)OCO3`?
PI5P4Ka inh: inactive; PLK1 PBD block: inactive; HP1b chromo inh: inactive; BAZ2B block: inconclusive; JMJD2A Tudor inh: inconclusive; G9a block: 71µM

What do the screens show for `O=C(O)c1cccc(Nc2ccncc2[N+](=O)[O-])c1`?
PI5P4Ka inh: inconclusive; PLK1 PBD block: 24µM; HP1b chromo inh: inactive; BAZ2B block: inactive; JMJD2A Tudor inh: 20µM; G9a block: inactive

How did N#Cc1c(NC(=S)NC(=O)Cc2cccs2)sc2c1CCCCC2 do in these assays?
PLK1 PBD block: inconclusive; HP1b chromo inh: inactive; BAZ2B block: 50µM; JMJD2A Tudor inh: inconclusive; G9a block: inactive

What do the screens show for `COC(=O)C1=C(C)N(Cc2ccco2)C(=O)N[C@H]1c1ccccc1`?
BAZ2B block: inactive; G9a block: inconclusive

What do the screens show for `CCN(c1ccccc1)S(=O)(=O)c1cc(CN2C(=O)c3cccnc3C2=O)ccc1OC`?
PI5P4Ka inh: inactive; PLK1 PBD block: inactive; HP1b chromo inh: inactive; BAZ2B block: inconclusive; JMJD2A Tudor inh: inactive; G9a block: inactive

What do the screens show for `COc1cccc(CNc2ccc3[nH]c(=O)[nH]c3c2)c1OCc1ccccc1`?
PI5P4Ka inh: inactive; PLK1 PBD block: inactive; HP1b chromo inh: inconclusive; BAZ2B block: 45µM; JMJD2A Tudor inh: 40µM

Results for COc1ccc(-c2csc(Cc3nnc4n3CCCCC4)n2)cc1 ?
PI5P4Ka inh: inactive; PLK1 PBD block: inactive; HP1b chromo inh: inactive; BAZ2B block: inconclusive; JMJD2A Tudor inh: inactive; G9a block: inactive[12.7 µM]

Results for COc1ccc(-c2cc(C(F)(F)F)n3nc(C(=O)Nc4sc5c(c4C#N)CCC(C)C5)cc3n2)cc1OC (configuration not stated) ?
HP1b chromo inh: inactive; BAZ2B block: inactive; JMJD2A Tudor inh: inactive; G9a block: inactive

How did Cc1nc2ccccn2c1C(=O)NNC(=S)Nc1ccccc1 do in these assays?
PI5P4Ka inh: inactive; PLK1 PBD block: inactive; HP1b chromo inh: inactive; BAZ2B block: inactive; JMJD2A Tudor inh: inactive; G9a block: inactive

Results for CCN(CC)S(=O)(=O)c1ccc2nc(CCl)[nH]c2c1 ?
PI5P4Ka inh: inactive; PLK1 PBD block: inconclusive; HP1b chromo inh: inactive; BAZ2B block: inactive; JMJD2A Tudor inh: inactive; G9a block: 50µM

What do the screens show for `COc1cccc(CNc2nc3cc(-c4ccccc4C)sc3c(=O)n2C)c1OC`?
PI5P4Ka inh: inactive; PLK1 PBD block: inactive

Results for Cc1cccc(C)c1-n1ncc(C(=O)NCCCN2CCC(C)CC2)c1C1CCN(C(=O)OC(C)(C)C)CC1 ?
HP1b chromo inh: inactive; BAZ2B block: inactive; JMJD2A Tudor inh: inactive; G9a block: inactive

How did CC(=O)Nc1cccc(/C(C)=N\NC(=O)c2ccc(Cn3nc([N+](=O)[O-])c(Cl)c3C)o2)c1 do in these assays?
PI5P4Ka inh: inactive; PLK1 PBD block: 21µM; HP1b chromo inh: inactive; BAZ2B block: inactive; JMJD2A Tudor inh: 50µM; G9a block: inactive[2.33 µM]

What do the screens show for `COc1ccc(NC(=O)c2cccc(N3C(=O)c4cccc([N+](=O)[O-])c4C3=O)c2)cc1`?
PI5P4Ka inh: inactive; PLK1 PBD block: inactive; HP1b chromo inh: inactive; BAZ2B block: inactive; JMJD2A Tudor inh: inactive; G9a block: inactive

How did COc1ccc(/C=C2\C(=O)N(c3c(Cl)cc(Cl)cc3Cl)N=C2NC(=O)c2cccc([N+](=O)[O-])c2)cc1 do in these assays?
PI5P4Ka inh: inactive; PLK1 PBD block: 0.75µM; HP1b chromo inh: inconclusive; BAZ2B block: inconclusive; JMJD2A Tudor inh: inconclusive; G9a block: inactive

What do the screens show for `CC(C)CN(CC(C)C)C(=O)c1cccc(S(=O)(=O)N2CCc3ccccc32)c1`?
PI5P4Ka inh: inactive; PLK1 PBD block: 24µM; HP1b chromo inh: inactive; BAZ2B block: inactive; JMJD2A Tudor inh: 45µM; G9a block: 79µM

What do the screens show for `CN(Cc1ccco1)c1ncncc1-c1ccccc1Cl`?
G9a block: inactive[0.501 µM]

Results for CCc1ccc(NC(=O)NCCN2CCN(c3ccc(OC)cc3)CC2)cc1 ?
PI5P4Ka inh: inactive; PLK1 PBD block: inactive; HP1b chromo inh: inactive; BAZ2B block: inconclusive; JMJD2A Tudor inh: inactive; G9a block: 10µM
